This note sets out measurements from ChEMBL document CHEMBL1157539, “Thousands of chemical starting points for antimalarial lead identification” (Nature, 2010).

SMILES strings stand for the structures.

What all share (type): functional
The test system of experiment [1] is Plasmodium falciparum. Put plainly: GSK_TCMDC: Inhibition of Plasmodium falciparum 3D7 in whole red blood cells, using parasite LDH activity as an index of growth. Test compounds present at 2uM.
The subject of experiment [2] is Plasmodium falciparum. Put plainly: GSK_TCMDC: Inhibition of Plasmodium falciparum Dd2 in whole red blood cells, using parasite LDH activity as an index of growth. Test compounds present at 2uM.
A further experiment relates to HepG2. Put plainly: GSK_TCMDC: Percent inhibition of human HepG2 cell line. Test compounds present at 10uM.

As a reminder, the Inhibition is the relative decrease from the control value, in per cent. Read a high Inhibition as a strong effect. Regarding `Cc1cc(CN2CC[C@H](NC(=O)c3ccc(Cl)c(Cl)c3)C2)ccc1OCCCN(C)C.O=C(O)C(F)(F)F`, the Inhibition in the experiment with Plasmodium falciparum [1] is 99%; in the experiment with Plasmodium falciparum [2], 35%; in the experiment with HepG2, 41%.

Turning to `Cl.N#Cc1ccc(CCNc2nccc(-c3cccc(CN4CCNCC4)c3)n2)cc1`, the Inhibition is 83% in the experiment on Plasmodium falciparum [1], 0% in the experiment with Plasmodium falciparum [2] and 5% in the experiment with HepG2.

With `Oc1ccc(Cl)cc1CN1CCC2(CCCN(CC3CCC3)C2)C1` (stereo not drawn), the results for the Inhibition with Plasmodium falciparum [1], in the experiment on Plasmodium falciparum [2] and with HepG2 were 100%, 94% and 5%, respectively.

As for `COC(=O)c1cccc(CNCc2cccc(-c3ccc(-c4nc5cc(C(F)(F)F)ccc5[nH]4)cc3)c2)c1.O=C(O)C(F)(F)F`, the Inhibition came out at 100% in the experiment on Plasmodium falciparum [1], 83% with Plasmodium falciparum [2] and 13% in the experiment with HepG2.

Turning to `CCC1CN2CCc3c([nH]c4ccccc34)C2CC1CC1=NCCc2c1[nH]c1ccc(OC)cc21.Cl` (stereo not drawn), the figures for the Inhibition with Plasmodium falciparum [1], in the experiment on Plasmodium falciparum [2] and with HepG2 were 100%, 68% and 99%, respectively.

Consider `CC(C)(C(=O)Nc1ccc(C2CCC(NCC3CC3)CC2)c(Cl)c1)c1cccc(OC(F)F)c1` (stereo not drawn), for which the figures for the Inhibition in the experiment with Plasmodium falciparum [1], in the experiment on Plasmodium falciparum [2] and in the experiment with HepG2 were 99%, 23% and 34%, respectively.

In the case of `Cc1cc(N2CCN(CC3CCCCC3)CC2)nc(Nc2ccc(Br)cc2)n1`, the figures for the Inhibition in the experiment with Plasmodium falciparum [1], in the experiment with Plasmodium falciparum [2] and with HepG2 were 91%, 16% and 0%, respectively.

As to `COCCCNC(=O)C1CCN(C(c2ccc(Cl)cc2)c2ccc(Cl)cc2)CC1`, the Inhibition in the experiment on Plasmodium falciparum [1] came to 91%; in the experiment with Plasmodium falciparum [2] it was 63%; with HepG2 it was 5%.

For the compound `CN(C)c1ccc(-c2csc(C(=O)NCC3CCN(Cc4cccc(C(F)(F)F)c4)C3)c2)cc1.O=C(O)C(F)(F)F` (stereo not drawn), the Inhibition in the experiment on Plasmodium falciparum [1] is recorded as 97%; with Plasmodium falciparum [2], 58%; with HepG2, 15%.

For the compound `O=C1COc2ccc3ccccc3c21`, the Inhibition in the experiment on Plasmodium falciparum [1] came to 99%; with Plasmodium falciparum [2], 3%; with HepG2, 0%.

As to `Cl.NOCCCOc1ccccc1`, the Inhibition in the experiment on Plasmodium falciparum [1] was 100%; with Plasmodium falciparum [2] it was 0%; with HepG2, 20%.

`COc1cc(C(=O)Nc2cccc(-c3cn4cccc(C)c4n3)c2)cc(OC)c1OC`: the figures for the Inhibition in the experiment with Plasmodium falciparum [1], in the experiment with Plasmodium falciparum [2] and with HepG2 were 99%, 77% and 0%, respectively.

With `O=C(CCCCCNC(=O)c1ccc(O)c(-c2ccc(Cl)c(Cl)c2)c1)NCc1cccc(C(F)(F)F)c1`, the Inhibition with Plasmodium falciparum [1] turned out to be 92%; in the experiment with Plasmodium falciparum [2] it was 10%; in the experiment on HepG2, 2%.

Take `COc1ccc(-c2cccc(NC(=O)c3ccc(C#N)cc3)c2)cc1CN(C)CCN(C)C.O=C(O)C(F)(F)F`: the Inhibition was 90% in the experiment with Plasmodium falciparum [1], 18% with Plasmodium falciparum [2] and 14% with HepG2.

Regarding `Cc1cccc(Nc2nccc(NCC(O)c3ccc(C(F)(F)F)cc3)n2)c1` (stereo not drawn), the Inhibition with Plasmodium falciparum [1] was 100%; in the experiment with Plasmodium falciparum [2], 54%; in the experiment on HepG2, 11%.

Consider `CCN(CCCN1CCCCC1)c1cc(C)nc(Nc2cccc3c2CCCC3)n1.O=C(O)C(F)(F)F`, for which the Inhibition with Plasmodium falciparum [1] is given as 92%; with Plasmodium falciparum [2] it was 46%; in the experiment with HepG2 it was 60%.

With `COc1ccc(-c2nc(NCc3ccccc3)c3cc(OC)c(OC)cc3n2)cc1`, the Inhibition in the experiment on Plasmodium falciparum [1] is given as 100%; in the experiment on Plasmodium falciparum [2], 100%; in the experiment with HepG2, 15%.

In the case of `Cl.O=c1cc(NCCCNCc2ccc(Cl)c(Cl)c2)[nH]c2cc(F)cc(F)c12`, the Inhibition was 100% with Plasmodium falciparum [1], 94% in the experiment on Plasmodium falciparum [2] and 11% in the experiment with HepG2.

Regarding `O=C(Nc1cccc(F)c1)N(Cc1ccc(-c2cccc(CN3CCNCC3)c2)cc1)C1CCN(Cc2ccccc2)CC1.O=C(O)C(F)(F)F`, the Inhibition is recorded as 97% with Plasmodium falciparum [1], 54% in the experiment on Plasmodium falciparum [2] and 13% in the experiment with HepG2.

On to `COc1ccc(CNCc2ccc(-c3ccc(CNCCc4ccccc4)cn3)cc2)cn1.O=C(O)C(F)(F)F`, for which the results for the Inhibition with Plasmodium falciparum [1], with Plasmodium falciparum [2] and in the experiment with HepG2 were 97%, 44% and 16%, respectively.

`Cc1cc2c(NC(=O)NC3CCN(CCc4cccc(Cl)c4)CC3)cccc2cn1.Cl`: the Inhibition in the experiment with Plasmodium falciparum [1] was 100%; with Plasmodium falciparum [2] it was 27%; with HepG2, 12%.

`CCOC(=O)/C(=N\OC(C)(C)C(=O)NCc1ccc(O)c(O)c1)c1csc(NC(c2ccccc2)(c2ccccc2)c2ccccc2)n1`: the Inhibition in the experiment on Plasmodium falciparum [1] was determined as 100%; with Plasmodium falciparum [2] it was 99%; with HepG2 it was 13%.

As to `COc1ccc(-c2ccc(NC(=O)c3ccc(F)cc3)cc2)cc1CN1CCCN(C)CC1.O=C(O)C(F)(F)F`, the Inhibition in the experiment with Plasmodium falciparum [1] is 98%; in the experiment with Plasmodium falciparum [2], 35%; in the experiment on HepG2 it was 29%.

Regarding `CCCN1CCN(c2ccc(NS(=O)(=O)c3ccc(C(=O)Nc4ccc(Cl)cc4)cc3)cc2)CC1.O=C(O)C(F)(F)F`, the results for the Inhibition in the experiment on Plasmodium falciparum [1], with Plasmodium falciparum [2] and in the experiment on HepG2 were 100%, 50% and 4%, respectively.

Regarding `COc1ccc2c(c1)CC(CNC[C@H](O)c1cccc(Cl)c1)CC2` (stereo partly drawn), the Inhibition in the experiment on Plasmodium falciparum [1] was 94%; in the experiment with Plasmodium falciparum [2], 73%; with HepG2 it was 1%.

As for `O=C(O)C(F)(F)F.OCC1CCN(Cc2ccc(-c3cccc(-c4nc5cc(C(F)(F)F)ccc5[nH]4)c3)cc2)CC1`, the Inhibition is reported as 99% with Plasmodium falciparum [1], 73% with Plasmodium falciparum [2] and 19% with HepG2.

Consider `COc1cc(NC(=O)CCCCCCCCN2CCN(C)CC2)c2ncccc2c1`, for which the Inhibition with Plasmodium falciparum [1] is 82%; in the experiment with Plasmodium falciparum [2], 36%; in the experiment on HepG2 it was 8%.

With `CN(C)CCOc1ccc2nc(-c3cccc(OCc4ccccc4)c3)[nH]c2c1C#N`, the values for the Inhibition with Plasmodium falciparum [1], in the experiment with Plasmodium falciparum [2] and in the experiment with HepG2 were 100%, 86% and 48%, respectively.

Take `COc1ccccc1NC(=O)OC(COc1ccc(N)cc1)CN1CC=C(c2ccccc2)CC1.O=C(O)C(F)(F)F` (stereo not drawn): the values for the Inhibition in the experiment on Plasmodium falciparum [1], in the experiment on Plasmodium falciparum [2] and in the experiment with HepG2 were 90%, 81% and 16%, respectively.

As for `CC(C)CCCC(C)(C)NC[C@@H](O)[C@H](Cc1ccccc1)NC(=O)c1cccc(OCC2CC2)c1`, the Inhibition in the experiment with Plasmodium falciparum [1] is on record as 96%; in the experiment on Plasmodium falciparum [2], 91%; with HepG2 it was 99%.

Turning to `COc1ccccc1CNc1nc(Nc2ccccc2C)nc2ccccc12`, the Inhibition is listed as 100% with Plasmodium falciparum [1], 67% in the experiment with Plasmodium falciparum [2] and 24% in the experiment with HepG2.
